High-throughput results (PubChem)
Most compounds without a hit are left out; they make up all but 0.92% or so of the library.
Mtb UGM inh – blocks M. tuberculosis UGM enzyme; purified UGM, fluorescence polarization probe displacement; 320,000 compounds, 0.06% hits; inhibition, % at 10 µM; P9WIQ1; AID 504406; in the data active means inhibition above about 10%, passing the limit was not always enough
Target sequence (P9WIQ1 whole entry, looked up): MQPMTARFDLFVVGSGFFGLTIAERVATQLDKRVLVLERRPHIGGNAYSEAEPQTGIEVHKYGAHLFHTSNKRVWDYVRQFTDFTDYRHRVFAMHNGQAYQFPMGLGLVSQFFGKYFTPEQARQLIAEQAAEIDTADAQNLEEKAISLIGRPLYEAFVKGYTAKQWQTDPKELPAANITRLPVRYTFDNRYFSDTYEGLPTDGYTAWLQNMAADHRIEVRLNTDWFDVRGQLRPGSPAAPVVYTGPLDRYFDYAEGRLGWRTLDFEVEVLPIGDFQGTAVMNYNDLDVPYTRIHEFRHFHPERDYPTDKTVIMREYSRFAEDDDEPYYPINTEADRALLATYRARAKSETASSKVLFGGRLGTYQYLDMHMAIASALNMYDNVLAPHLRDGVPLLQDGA
Mtb hypoxia inh – reduces hypoxia-regulated biosensor signal in M. tuberculosis; M. tuberculosis hypoxia-regulated fluorescent reporter, fluorescence; fluorescence inhibition, % (test concentration not listed); 300,000 compounds, 0.1% hits; AID 1159583; in the data active means fluorescence inhibition mostly above about 23%, no sharp cut-off; inactive means mostly below about 17%
Rv3671c inh – Rv3671c (M. tuberculosis) protease inhibition; P9WHR9; inhibition, % at 5.96 µM; 320,000 compounds, 0.048% hits; in the data active means inhibition above about 38%;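 further: extracellular domain of Rv3671c used as enzyme; 0% = enzyme with DMSO and 100% = no enzyme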
RecA intein inh – blocks M. tuberculosis RecA intein splicing. inhibition, % (no concentration beside the values). cell-free RecA intein splicing, fluorescence. 290,000 compounds, 0.75% hits. AID 2221. P9WHJ3; in the data active means inhibition above about 30%;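 further: 0% = vehicle wells and 100% = reference inhibitor control wells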
FadD28 binding – M. tuberculosis FadD28 bisubstrate binding inhibition | inhibition, % at 12.5 µM | 360,000 compounds, 0.22% hits | FadD28 bisubstrate probe binding, fluorescence polarization; in the data active means inhibition above about 8.5%, passing the limit was not always enough
* = called active by the depositor; · = no result given.

SMILES	Mtb UGM inh	Mtb hypoxia inh	Rv3671c inh	RecA intein inh	FadD28 binding
Nc1nc(CCl)nc(Nc2ccc3ccccc3c2)n1	·	19	·	46*	-7
O=C(NN=Cc1cccc(OC(=O)c2cccc(Br)c2)c1)c1cccnc1	·	12	·	·	·
Cc1cc(NC(=O)c2ccco2)ccc1-n1cnnn1	2	4	5	·	-4
Cc1ccc(SCc2cc(=O)c3c(=O)n(-c4ccccc4)[nH]c3[nH]2)cc1	0	9	15	3	17*
CSc1nsc2nc(=O)c(/C=C3\C=Nc4ccccc43)c(N)n12	8	-9	-18	-3	14*
Oc1c(Br)c(Br)c(Br)c(Br)c1Br	2	·	13	·	41*
Brc1ccc(/C=N/c2nc3ccccc3n2CCN2CCOCC2)cc1	17*	·	11	-2	-2
CCOC(=O)C1C2COc3ccc(Br)cc3C2N2C(=O)CNC(=O)[C@@]12C (stereo not given in full)	·	-7	·	·	·
CCc1noc(C)c1C(=O)Nc1cc(S(=O)(=O)N2CCOCC2)ccc1OC(C)C	-2	3	0	-1	16*
O=c1cc2c(=O)oc3cc(O)c(O)oc3c2c(O)c1O	·	3	·	-9	11*
Cc1ccc(NC(N)=Nc2nc(CSc3ccccn3)cc(=O)[nH]2)c(C)c1	·	0	·	·	·
COc1ccc(NC(=O)CCC(=O)NN=Cc2cn(C)nc2C)cc1	·	-3	·	·	·
Cc1cccc(C2C3C(=O)N(Cc4ccccc4)C(=O)C3[C@]3(C)C(=O)N(c4ccc(C(F)(F)F)cc4)C(=O)N23)c1 (stereo not given in full)	·	0	·	·	·
O=C(COC(=O)C1COc2ccccc2O1)Nc1cccc(F)c1 (stereo not given)	4	28*	5	·	-3
CC(C)C(NC(=O)c1ccccc1)C(=O)OCC(=O)C=C1N(C)c2ccccc2C1(C)C (stereo not given)	·	10	·	·	·
C=C1C(=O)O[C@@H]2C[C@@H](C)[C@@H]3C=CC(=O)[C@@]3(C)[C@@H](OC(=O)CC(=O)O[C@H]3[C@@H]4C(=C)C(=O)O[C@@H]4C[C@@H](C)[C@@H]4C=CC(=O)[C@]43C)[C@H]12	4	·	-35	33*	-4
N#Cc1ncc(-c2ccc3c(c2)OCCOCCOCCOCCO3)nc1C#N	1	16	-13	36*	-1
CN1c2ccccc2C(C)(C)C12C=Nc1c(cc(N3CCOCC3)c3ccccc13)O2 (stereo not given)	·	·	·	46*	-2
O=C(NCc1cccnc1)/C(=C/c1ccc(-c2ccc(Cl)cc2)o1)S(=O)(=O)c1ccccc1	2	9	-15	35*	-5
CCC1=C(OC(=O)N(CC)CC)N2C(=O)OC(=NCc3ccccc3)[C@]2(C)C2C1=CCC1C(=O)N(CC(=O)OC)C(=O)C12 (stereo not given in full)	·	4	·	·	·
O=c1c2ccccc2nc(-c2ccccc2)n1N=Cc1ccc([N+](=O)[O-])cc1	·	4	·	·	·
CCN(CCCNc1cc2c(c(N)c1S(=O)(=O)O)C(=O)c1ccccc1C2=O)c1ccccc1	·	·	·	·	29*
Cc1nc2ccc(Br)cn2c1C(=O)NN=Cc1ccccc1Cl	·	3	·	·	·
C=C(C)C(=O)NC1=NN(c2ccccc2)C(=O)C1	0	-2	-29	73*	-1
CCOc1ccc2nc3cc(N=Nc4ccc(N)nc4N)ccc3c(N)c2c1	·	·	·	·	25*
SMILES	Mtb UGM inh	Mtb hypoxia inh	Rv3671c inh	RecA intein inh	FadD28 binding
COc1cc2cc3c(N)c(C(=O)Nc4sc(C)c(C)c4C#N)sc3nc2cc1OC	-1	2	-8	-4	11*
O=C(NN=C/C(Cl)=C\c1ccccc1)c1ccco1	·	-1	·	·	·
CC(C)C1COC(c2cccc(C3=NC(C(C)C)CO3)c2)=N1 (stereo not given)	·	12	·	·	·
Oc1c(Cl)cccc1Cc1cc(Cl)cc(Cl)c1O	·	12	·	·	12*
COc1cccc2c1C(=O)c1c(O)c3c(c(O)c1C2=O)C[C@@](O)(C(C)=O)C[C@@H]3O[C@H]1C[C@H](N)[C@H](O)[C@H](C)O1	·	·	·	·	68*
COc1ccc(C2C3C(=O)N(C(C)(C)C)C(=O)C3[C@]3(Cc4ccc(Cl)cc4)C(=O)N(c4ccc(Br)cc4)C(=O)N23)cc1 (stereo not given in full)	·	-2	·	·	·
O=C(O)COc1cccc(/C=C2/SC(=S)N(Cc3ccccc3)C2=O)c1	0	14	-29	45*	-5
COC(=O)C1=C(c2ccc(F)cc2OCc2ccccc2)CC2CCC1N2C(=O)N1CCCCC1 (stereo not given)	·	10	·	·	·
COc1cccc(/C=C/C(=O)OCC(=O)c2c[nH]c3ccccc23)c1	·	-3	-11	·	-1
COc1cc(C(=O)Nc2cc(S(=O)(=O)N3CCOCC3)ccc2N2CCOCC2)cc(OC)c1C	·	9	·	·	-5
COc1ccc(OC)c(NC(=O)c2nc(S(=O)(=O)Cc3ccccc3)ncc2Cl)c1	-1	·	-7	28	-1
C=CC1c2cc(C)ccc2N(S(=O)(=O)c2ccc(C)cc2)C(c2ccccc2)C1(C#N)S(=O)(=O)c1ccccc1 (stereo not given)	·	12	·	·	·
COC(=O)C(NCc1cccc(CNC(C(=O)OC)C(C)C)c1)C(C)C (stereo not given)	·	4	·	·	·
CC(C)c1[nH]nc2c1C(Cc1ccccc1)C(C#N)=C(N)O2 (stereo not given)	0	-2	-1	53*	-4
Cc1ccc(C(=O)N2CCN3C(=O)c4ccccc4C23c2ccc(Cl)cc2)cc1 (stereo not given)	-3	·	-3	13	-2
CC1=NN(c2cccc([N+](=O)[O-])c2)C(=O)C1	0	0	-23	84*	2
Cc1ccc(C)c(C(=O)CN2C(=O)NC3(CCc4ccccc43)C2=O)c1 (stereo not given)	-1	2	0	·	-8
COc1ccc(C2CC(=O)C=C(c3ccc(F)cc3OCc3ccccc3)C2)cc1 (stereo not given)	·	16	·	·	·
CC(C)CCOC(=O)C[N+](C)(C)CCOC1CC2CCC1(C)C2(C)C (stereo not given)	0	41*	2	0	-1
CCOC(=O)C1C2COc3ccc(OC)cc3C2N2C(=O)c3cc(OC)c(OC)cc3NC(=O)[C@@]12C (stereo not given in full)	·	1	·	·	·
O=C(NN1C(=O)/C(=C/C=C/c2ccco2)SC1=S)c1ccccc1O	1	-8	15	-5	58*
O=C(Oc1ccc(-n2cnnn2)cc1)c1ccco1	2	5	2	38*	-1
CCn1c(SCC(=O)NC(=O)NCc2ccco2)nc2sc(C)c(C)c2c1=O	0	38*	-2	-1	-4
CCOC(=O)C1=C(C)N=c2s/c(=C/c3cccc([N+](=O)[O-])c3O)c(=O)n2C1c1ccc(OC)cc1OC (stereo not given)	-1	·	1	·	5
CC(=O)Nc1cccc(C)c1	-1	12	2	·	-4
